{"source": "PubChem BioAssay (Tox21)", "note": "“And” between values parts separate entries of the source, which are not always exact repeats. Equal entries are not always repeated. Results filed as inconclusive are left out. Where a call stands in place of a potency, no number is given. The source made the active and inactive calls. Calls follow the shape of the full dose curve. Potency is read from the fitted curve at half-maximal effect.", "data": [{"molecular_target": "Muscarinic acetylcholine receptor M1 (Homo sapiens) (UniProt P11229)", "sequence (P11229 whole entry, looked up)": "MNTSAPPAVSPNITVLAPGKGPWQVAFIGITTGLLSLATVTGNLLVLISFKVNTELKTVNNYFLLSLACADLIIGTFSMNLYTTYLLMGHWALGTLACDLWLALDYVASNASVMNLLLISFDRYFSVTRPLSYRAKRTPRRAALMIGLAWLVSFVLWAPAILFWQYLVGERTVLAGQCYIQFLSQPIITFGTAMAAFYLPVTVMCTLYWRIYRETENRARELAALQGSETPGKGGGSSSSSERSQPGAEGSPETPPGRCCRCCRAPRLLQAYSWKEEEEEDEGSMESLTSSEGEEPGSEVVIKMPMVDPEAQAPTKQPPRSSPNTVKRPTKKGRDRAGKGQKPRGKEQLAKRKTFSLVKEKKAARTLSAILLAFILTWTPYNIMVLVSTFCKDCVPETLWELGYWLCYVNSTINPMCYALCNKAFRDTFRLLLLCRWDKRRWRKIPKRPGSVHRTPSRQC", "assay": "Cholinergic receptor muscarinic 1 (CHRM1) small molecule antagonists, cell-based qHTS assay (AID 1963588); also: nearly all actives have a fitted effect of over 40% in size", "conditions": "CHRM1-CHO antagonist mode, calcium flux fluorescence; series mostly up to 61.5 µM", "description": "National Center for Advancing Translational Sciences [NCATS]\nDivision of Preclinical Innovation [DPI]\nU.S. Environmental Protection Agency [EPA]\nNational Institutes of Environmental Health Sciences [NIEHS]\nNational Toxicology Program [NTP]\nU.S. Food and Drug Administration [FDA]\nThe CHRM1 is a muscarinic receptor. This receptor plays a crucial role in learning and memory processes and has long been identified as a promising therapeutic target for the improvement of cognitive decline in Alzheimer's disease (AD). The CHRM1-CHO cell line stably expressing human muscarinic acetylcholine receptor M1 (CHRM1) can be used for screening agonists and antagonists of interactions between CHRM1 and its ligands. The CHRM1-CHO Calcium Flux Assay is a homogeneous fluorescence-based assay for detecting the intracellular calcium level using FDSS kinetic plate reader system.\nTox21 Assay Protocol Summary:\nCHRM1-CHO cells were dispensed at 1000 cells/3uL/well in 1536-well black-clear bottom plates using a Multidrop Dispenser. After the assay plates were incubated at a 37 C/5% CO2 incubator for 18 h, 3 uL of Dye Loading Buffer was transferred to the assay plate by a Flying Reagent Dispenser. The assay plates were incubated at 37 C for 1h. For antagonist mode, 23 nL of compounds dissolved in DMSO, positive controls or DMSO only was transferred to the assay plate by a pin tool. After 5 min incubation at room temperature, 1.5 uL of acetylcholine at 50nM was added to each well. The fluorescence intensity in the plates was measured using FDSS 7000EX kinetic plate reader for 3 min at 1 sec intervals. Each test compound was measured at 15 concentrations in three independent runs.", "values": [{"smiles": "NS(=O)(=O)O", "Potency": "inactive"}, {"smiles": "C#CCN(C)Cc1ccccc1", "Potency": "inactive"}, {"smiles": "COc1ccc(OC)cc1", "Potency": "inactive"}, {"smiles": "O=C(CC(C(=O)OC1CCCCC1)S(=O)(=O)O)OC1CCCCC1", "note": "(stereo not given)", "Potency": "inactive"}, {"smiles": "O=[N+]([O-])c1cc(C(F)(F)F)ccc1Cl", "Potency": "inactive"}, {"smiles": "CC(=O)C1=C(C)[C@@H]2C[C@@]3(C1)[C@H](C)CC[C@H]3C2(C)C", "Potency": "inactive"}, {"smiles": "CC(C)c1cccc(C(C)C)c1", "Potency": "inactive"}, {"smiles": "Brc1nc2ccccc2s1", "Potency": "inactive"}, {"smiles": "CC(C)(CO)COC(=O)C(C)(C)CO", "Potency": "inactive"}, {"smiles": "CN(C)C", "Potency": "inactive"}, {"smiles": "CC(CCO)CC(C)(C)C", "note": "(stereo not given)", "Potency": "inactive"}, {"smiles": "O=C(O)Cn1c(=O)n(Cc2ccc(Br)cc2F)c(=O)c2ccc(Cl)cc21", "Potency": "inactive"}, {"smiles": "C=CC[N+](C)(C)CC=C", "Potency": "inactive"}, {"smiles": "CC(=O)CC(C)(C)O", "Potency": "inactive"}, {"smiles": "CC(=O)OC/C=C(C)/C=C/C=C(C)/C=C/C1=C(C)CCCC1(C)C", "Potency": "inactive"}, {"smiles": "COc1cc(NC(=O)CC(C)=O)c(OC)cc1Cl", "Potency": "inactive"}, {"smiles": "Cc1ccc(S(=O)(=O)Oc2ccc(N=Nc3ccc(-c4ccc(N=Nc5c(O)ccc6cc(S(=O)(=O)O)cc(S(=O)(=O)O)c56)c(C)c4)cc3C)cc2)cc1", "Potency": "inactive"}, {"smiles": "Cc1cc(Cc2ccc(N)c(C)c2)ccc1N", "Potency": "inactive"}, {"smiles": "O=S(=O)(O)c1ccc2nc(-c3ccccc3)[nH]c2c1", "Potency": "inactive"}, {"smiles": "C[C@]12CC[C@@H]3c4ccc(O)cc4C[C@@H](CCCCCCCCCS(=O)CCCC(F)(F)C(F)(F)F)[C@H]3[C@@H]1CC[C@@H]2O", "note": "(stereo not given in full)", "Potency": "inactive"}, {"smiles": "CCCCCCCCCCN", "Potency": "inactive"}, {"smiles": "CN(C)CCOC(C)(c1ccccc1)c1ccccn1", "note": "(stereo not given)", "Potency": "18.8 µM (active) and 4.1 µM (active)"}, {"smiles": "CCCCCCCCCCCCS", "Potency": "inactive"}, {"smiles": "CCCCCCCCCCCCCCCC(=O)OC(C)C", "Potency": "inactive"}, {"smiles": "O=C(O)c1ccccc1Nc1cccc(C(F)(F)F)c1", "Potency": "inactive"}, {"smiles": "Clc1ccccn1", "Potency": "inactive"}, {"smiles": "NC=O", "Potency": "inactive"}, {"smiles": "NC(=O)/N=N/C(N)=O", "Potency": "inactive"}, {"smiles": "O=C(O)CS", "Potency": "inactive"}, {"smiles": "CC1=C(/C=C/C(C)=C/C=C/C(C)=C/C(=O)Nc2ccc(O)cc2)C(C)(C)CCC1", "Potency": "inactive"}, {"smiles": "CCCCNS(=O)(=O)c1ccccc1", "Potency": "inactive"}, {"smiles": "O=S(=O)(O)c1ccc2cc(O)ccc2c1", "Potency": "inactive"}, {"smiles": "OCC(O)CS", "note": "(stereo not given)", "Potency": "inactive"}, {"smiles": "CCCCOC(=O)CC(CC(=O)OCCCC)(OC(C)=O)C(=O)OCCCC", "Potency": "inactive"}, {"smiles": "O=CCc1ccccc1", "Potency": "inactive"}, {"smiles": "CC(O)CC(C)(C)O", "note": "(stereo not given)", "Potency": "inactive"}, {"smiles": "CCCOC(=O)c1cc(O)c(O)c(O)c1", "Potency": "inactive"}, {"smiles": "C=C(CC(=O)O)C(=O)O", "Potency": "inactive"}, {"smiles": "COC(=O)C(C)Oc1ccc(Oc2ncc(C(F)(F)F)cc2Cl)cc1", "note": "(stereo not given)", "Potency": "inactive"}, {"smiles": "COCCOCCOCCO", "Potency": "inactive"}]}]}
